Results: PubChem BioAssay (EPA / NIEHS)
More than one record can exist for a structure, and the calls need not agree. Active and inactive are the calls of the source. How the source made its calls: active means hit-call score of the fitted dose curve at least 0.9, where 1 is the maximum; inactive means score below 0.9.

Biological target: Transcription factor Sp1 (Homo sapiens) (UniProt P08047)
Assay: ATG_Sp1_CIS: Attagene CIS-FACTORIAL HepG2 Assay for human Specificity Protein 1 (Sp1) (AID 2282961)
Settings: HepG2 Sp1 cis-reporter transcription, actives raise or lower the signal
Procedure: ATG_CIS is a cell-based, multiplexed-readout assay that uses HepG2, a human liver cell line, with measurements taken at 24 hours after chemical dosing in a 24-well plate.ATG_Sp1_CIS is one of 52 assay component(s) measured or calculated from the ATG_CIS assay. It is designed to make measurements of mRNA induction, a form of inducible reporter, as detected with fluorescence intensity signals by Reverse transcription polymerase chain reaction (RT-PCR) and Capillary electrophoresis technology.Data from the assay component ATG_Sp1_CIS was analyzed into 1 assay endpoint. This assay endpoint, ATG_Sp1_CIS, was analyzed with bidirectional fitting relative to DMSO as the negative control and baseline of activity. Using a type of inducible reporter, measures of mRNA for gain or loss-of-signal activity can be used to understand the reporter gene at the transcription factor-level as they relate to the gene SP1. Furthermore, this assay endpoint can be referred to as a primary readout, because this assay has produced multiple assay endpoints where this one serves a reporter gene function. To generalize the intended target to other relatable targets, this assay endpoint is annotated to the dna binding intended target family, where the subfamily is zinc finger.
Human liver HepG2 cells are transiently transfected with multiple reporter transcription units (MRTUs) in 6-well plates using FuGene 6 reagent (Roche; 3 ml FuGene/1 mg DNA). The MRTU constructs are regulated by a cis-regulating element (promoter). […] A major difference between the CIS and TRANS system is that in CIS activities of endogenous TFs are measured, whereas the TRANS assay evaluates changes in activities of exogenous, chimeric NR-Gal4 proteins. […] At the end of 24 hour incubation, total RNA was isolated using TriZol reagent (Invitrogen). The isolated RNA is then reverse-transcribed using oligo(dT) primer and Mo-MLV reverse transcriptase (Invitrogen) with DNAse I (Ambion) treatment for 30 min. The one-tenth of the produced cDNA was amplified by PCR using Taq DNA polymerase (Invitrogen) and two reporter sequence-specific primers. The PCR products were fluorescently labeled by primer extension with 6-arboxyfluorescein (6-FAM) 5'-labeled reporter sequence-specific primer (2 min at 95 C, 20 s at 68 C and 10 min at 72 C) and these products were digested with 5U of HpaI (New England Biolabs) for 2h at 37 C. The fragments were purified using Qiaquick PCR columns (Qiagen), analyzed on an ABI 3130xL genetic analyzer (Applied Biosystems) with peak positions identified by using a set of X-rhodamine (ROX)-labeled MapMarker1000 molecular weight standards (BioVentures). The raw capillary electrophoresis data was processed using Attagraph software (Attagene).

Chain of Transcription factor Sp1 (Homo sapiens) (P08047 whole entry, looked up): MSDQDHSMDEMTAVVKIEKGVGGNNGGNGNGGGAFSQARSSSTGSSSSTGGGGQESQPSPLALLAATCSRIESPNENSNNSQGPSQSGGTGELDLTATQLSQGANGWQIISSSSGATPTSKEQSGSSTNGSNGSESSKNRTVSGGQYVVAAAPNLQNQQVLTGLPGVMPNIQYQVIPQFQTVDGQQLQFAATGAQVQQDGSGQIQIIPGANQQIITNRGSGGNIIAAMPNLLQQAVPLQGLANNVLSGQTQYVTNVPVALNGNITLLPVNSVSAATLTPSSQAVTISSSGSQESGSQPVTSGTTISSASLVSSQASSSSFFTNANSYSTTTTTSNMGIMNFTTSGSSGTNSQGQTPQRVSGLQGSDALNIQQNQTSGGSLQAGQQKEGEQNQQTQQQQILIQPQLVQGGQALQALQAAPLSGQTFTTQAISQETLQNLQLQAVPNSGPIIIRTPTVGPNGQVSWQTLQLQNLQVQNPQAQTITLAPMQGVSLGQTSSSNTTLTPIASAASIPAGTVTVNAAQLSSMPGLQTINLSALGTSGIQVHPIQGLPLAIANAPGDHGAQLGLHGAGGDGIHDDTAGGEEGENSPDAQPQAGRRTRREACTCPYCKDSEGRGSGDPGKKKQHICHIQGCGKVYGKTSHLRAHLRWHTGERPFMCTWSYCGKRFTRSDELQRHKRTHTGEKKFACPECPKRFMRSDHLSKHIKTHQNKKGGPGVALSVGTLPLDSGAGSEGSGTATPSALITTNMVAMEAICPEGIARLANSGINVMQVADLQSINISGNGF

outcome, inactive:
O=P(O)(O)CCC(F)(F)C(F)(F)C(F)(F)C(F)(F)C(F)(F)C(F)(F)C(F)(F)C(F)(F)F
C=Cc1ccc(O)c(OC)c1
Clc1ccc(Nc2nnc(Cc3ccncc3)c3ccccc23)cc1
COc1cc(OC)nc(NC(=O)NS(=O)(=O)Nc2ccccc2C(=O)N(C)C)n1
CCCCCCCCC1CCC(=O)O1 (stereo not given)
Oc1c(Cl)cc(Cl)cc1Sc1cc(Cl)cc(Cl)c1O
O=S(=O)(O)c1ccccc1
CN(C)c1ccc(C(=C2C=CC(=[N+](C)C)C=C2)c2ccccc2)cc1
CNNCc1ccc(C(=O)NC(C)C)cc1
CCN(CCC#N)c1ccccc1
O=C1OC2(c3ccccc31)c1cc(I)c(O)c(I)c1Oc1c2cc(I)c(O)c1I
O=P(O)(O)CCC(F)(F)C(F)(F)C(F)(F)C(F)(F)C(F)(F)C(F)(F)F
CCCC=O
CN(C)CCOC(c1ccccc1)c1ccccc1
CCCCCCCCCCCC[N+](C)(C)Cc1ccccc1
COC1=CC(=O)C[C@@H](C)[C@]12Oc1c(Cl)c(OC)cc(OC)c1C2=O
COCC1CCC(CO)CC1 (stereo not given)
C=CC(F)(F)C(F)(F)C(F)(F)C(F)(F)F
CN(CCO)S(=O)(=O)C(F)(F)C(F)(F)C(F)(F)C(F)(F)C(F)(F)C(F)(F)C(F)(F)C(F)(F)F
CC1=CC(=O)c2ccccc2C1=O
NS(=O)(=O)O
Cc1ccccc1OCC(=O)O
CC(C)(O)C(=O)c1ccccc1
O=C(OC(=O)C(F)(F)C(F)(F)F)C(F)(F)C(F)(F)F
CC(C)CCOCCC(C)C
CCCCCc1ccc(O)cc1
O=C(O)C(F)(F)OC(F)(F)C(F)(F)OC(F)(F)C(F)(F)OC(F)(F)C(F)(F)C(F)(F)C(F)(F)F
c1cc[nH]c1
O=C(NO)c1ccccc1
CCCCC=O
C[C@]12CC[C@@H]3c4ccc(O)cc4CC[C@H]3[C@@H]1CC[C@@H]2OC(=O)CCC1CCCC1
CCOCCOCC
O=C(F)C(F)(F)C(F)(F)C(F)(F)C(=O)F
CCCCCCCCCCCCCCCCCC[N+](C)(C)Cc1ccccc1

AC50, active:
CN(C)c1ccc(C(=C2C=CC(=[N+](C)C)C=C2)c2ccccc2)cc1 1.43 µM
C/C=C/C(=O)C1=C(C)CCCC1(C)C 35.4 µM
CCCCCCCCCCCC[N+](C)(C)Cc1ccccc1 6.43 µM
CS(=O)(=O)c1ccc([C@@H](CC2CCCC2)C(=O)Nc2cnccn2)cc1Cl 160 µM
CCCCc1oc2ccccc2c1C(=O)c1cc(I)c(OCCN(CC)CC)c(I)c1 130 µM
O=C(O)C(F)(F)OC(F)(F)C(F)(F)OC(F)(F)C(F)(F)OC(F)(F)C(F)(F)C(F)(F)C(F)(F)F 31.8 µM
